Values joined by “and” are separate entries in the source; they are usually repeats but may differ in a detail not shown here. Identical values can stand only once. Results filed as inconclusive are left out. Some structures have more than one record in an assay (separate samples or runs), and their calls can disagree. Active and inactive are the calls of the source. Calls come from the whole dose curve; as a rule, active = well fitted curve in the direction sought with a large enough effect in the repeat runs; inconclusive = weak or mixed curves; inactive = no such curve, though single readings can be large; an effect the other way counts as inactive or inconclusive.

The values that follow come from PubChem BioAssay (Tox21).

Experiment [1] concerns the target Cytochrome P450 2C19 (Homo sapiens) (UniProt P33261). Briefly: Cytochrome P450 Family 2 Subfamily C Member 19 (CYP2C19) small molecule antagonists: luciferase reporter qHTS assay (AID 1671197). Note: nearly all actives have a fitted effect of over 65% in size. Note: potency is the fitted concentration of half-maximal effect. A digest of the protocol:
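CYP2C19 P450-Glo, 1536-well qHTS. Cpd + enzyme/proluciferin substrate 10 min RT; + NADPH regen, 37C 1 h; stop with luciferin detection reagent, 20 min RT, luminescence (RLU). Pos ctrl ketoconazole.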

The target of experiment [2] is Cytochrome P450 2C9 (Homo sapiens) (UniProt P11712). Briefly: Cytochrome P450 Family 2 Subfamily C Member 9 (CYP2C9) small molecule antagonists: luciferase reporter qHTS assay (AID 1671198). Note: nearly all actives have a fitted effect of over 50% in size. Note: potency is the fitted concentration of half-maximal effect. A digest of the protocol: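 P450-Glo proluciferin substrate with CYP2C9 enzyme; 10 min RT preincubation, then NADPH regeneration 1 h at 37C; luciferin detection reagent 20 min RT, luminescence in relative luminescence units.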
Sequence of Cytochrome P450 2C9 (Homo sapiens) (P11712 whole entry, looked up): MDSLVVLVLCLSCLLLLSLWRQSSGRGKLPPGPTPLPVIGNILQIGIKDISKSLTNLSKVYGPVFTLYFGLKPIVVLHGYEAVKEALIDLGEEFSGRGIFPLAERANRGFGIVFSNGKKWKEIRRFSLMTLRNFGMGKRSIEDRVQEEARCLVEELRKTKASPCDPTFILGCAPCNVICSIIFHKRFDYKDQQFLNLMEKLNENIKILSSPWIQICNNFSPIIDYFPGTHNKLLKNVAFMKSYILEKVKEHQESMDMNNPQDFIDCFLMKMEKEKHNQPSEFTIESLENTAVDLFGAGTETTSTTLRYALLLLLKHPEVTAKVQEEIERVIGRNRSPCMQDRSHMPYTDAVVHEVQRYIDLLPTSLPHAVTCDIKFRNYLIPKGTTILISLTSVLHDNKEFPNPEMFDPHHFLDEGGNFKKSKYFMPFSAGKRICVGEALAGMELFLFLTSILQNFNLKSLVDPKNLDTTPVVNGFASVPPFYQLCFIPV
On the technique in general: A reporter such as luciferase makes a cellular process visible.

The target of experiment [3] is Cytochrome P450 1A2 (Homo sapiens) (UniProt P05177). As to the kind of experiment: Cytochrome P450 Family 1 Subfamily A Member 2 (CYP1A2) small molecule antagonists: luciferase reporter qHTS assay (AID 1671199). Note: nearly all actives have a fitted effect of over 50% in size. Note: potency is the fitted concentration of half-maximal effect. A digest of the protocol: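 Quantitative high-throughput format using the P450-Glo CYP1A2 system. Reaction initiated by NADPH regeneration solution, 1 h at room temperature, then stopped with detection reagent; luminescence measured 20 min later.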
Sequence of Cytochrome P450 1A2 (Homo sapiens) (P05177 whole entry, looked up): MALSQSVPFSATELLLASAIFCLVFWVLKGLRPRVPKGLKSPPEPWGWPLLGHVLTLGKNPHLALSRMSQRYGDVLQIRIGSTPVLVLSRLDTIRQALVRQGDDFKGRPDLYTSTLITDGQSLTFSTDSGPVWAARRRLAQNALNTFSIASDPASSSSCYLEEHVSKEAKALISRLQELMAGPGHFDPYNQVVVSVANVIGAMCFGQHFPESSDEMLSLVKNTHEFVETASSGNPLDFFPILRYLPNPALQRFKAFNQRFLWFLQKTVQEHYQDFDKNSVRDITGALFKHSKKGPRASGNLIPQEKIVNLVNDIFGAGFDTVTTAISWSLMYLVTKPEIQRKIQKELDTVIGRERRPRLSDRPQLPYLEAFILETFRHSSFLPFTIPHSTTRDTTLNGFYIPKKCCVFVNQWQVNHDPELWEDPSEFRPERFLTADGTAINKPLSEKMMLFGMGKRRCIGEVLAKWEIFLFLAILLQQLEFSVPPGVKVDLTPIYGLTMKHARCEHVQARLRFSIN

Experiment [4] deals with Voltage-gated inwardly rectifying potassium channel KCNH2 (Homo sapiens) (UniProt Q12809). As to the kind of experiment: Human Ether-a-go-go-Related Gene (hERG) channel small molecule antagonists: fluorescence cell-based qHTS assay (AID 1671200).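 Note: hERG-expressing U2OS cells given a thallium stimulus after FluxOR II dye loading; series mostly up to about 77 µM; nearly all actives have a fitted effect of over 50% in size.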 A digest of the protocol:
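hERG-U2OS cells plated overnight at 37 C, loaded with FluxOR II dye 1 h at RT in dark; after 10 min, thallium stimulus added. Fluorescence (480/540 nm) read kinetically for 2 min at 1 s intervals.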
(hERG is a cardiac potassium channel; its block is linked to QT prolongation.)

Experiment [5] concerns the target Cytochrome P450 3A4 (Homo sapiens) (UniProt P08684). As to the kind of experiment: Cytochrome P450 Family 3 Subfamily A Member 4 (CYP3A4) small molecule antagonists: luciferase reporter qHTS assay (AID 1671201). Note: nearly all actives have a fitted effect of over 50% in size. Note: potency is the fitted concentration of half-maximal effect. Put shortly:
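P450-Glo CYP3A4 luminescent assay: compounds preincubated 10 min at room temperature with enzyme and proluciferin substrate, NADPH regeneration added, 1 h room-temperature reaction, stopped with luciferin detection reagent; luminescence read after 20 min. Ketoconazole positive control.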

Sequence of Cytochrome P450 3A4 (Homo sapiens) (P08684 whole entry, looked up): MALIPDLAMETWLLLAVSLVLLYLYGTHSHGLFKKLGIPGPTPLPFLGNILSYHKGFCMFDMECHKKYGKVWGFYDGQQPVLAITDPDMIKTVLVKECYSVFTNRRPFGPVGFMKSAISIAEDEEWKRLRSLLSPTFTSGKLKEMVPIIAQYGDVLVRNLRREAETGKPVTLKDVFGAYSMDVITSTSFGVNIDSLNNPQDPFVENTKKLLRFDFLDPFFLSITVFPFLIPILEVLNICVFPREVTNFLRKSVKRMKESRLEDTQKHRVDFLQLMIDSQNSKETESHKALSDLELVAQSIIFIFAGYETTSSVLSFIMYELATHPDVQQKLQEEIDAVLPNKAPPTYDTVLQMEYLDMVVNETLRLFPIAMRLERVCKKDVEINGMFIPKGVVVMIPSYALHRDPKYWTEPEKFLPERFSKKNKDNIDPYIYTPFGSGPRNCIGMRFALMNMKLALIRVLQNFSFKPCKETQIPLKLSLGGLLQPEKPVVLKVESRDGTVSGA
Sequence of Cytochrome P450 2C19 (Homo sapiens) (P33261 whole entry, looked up): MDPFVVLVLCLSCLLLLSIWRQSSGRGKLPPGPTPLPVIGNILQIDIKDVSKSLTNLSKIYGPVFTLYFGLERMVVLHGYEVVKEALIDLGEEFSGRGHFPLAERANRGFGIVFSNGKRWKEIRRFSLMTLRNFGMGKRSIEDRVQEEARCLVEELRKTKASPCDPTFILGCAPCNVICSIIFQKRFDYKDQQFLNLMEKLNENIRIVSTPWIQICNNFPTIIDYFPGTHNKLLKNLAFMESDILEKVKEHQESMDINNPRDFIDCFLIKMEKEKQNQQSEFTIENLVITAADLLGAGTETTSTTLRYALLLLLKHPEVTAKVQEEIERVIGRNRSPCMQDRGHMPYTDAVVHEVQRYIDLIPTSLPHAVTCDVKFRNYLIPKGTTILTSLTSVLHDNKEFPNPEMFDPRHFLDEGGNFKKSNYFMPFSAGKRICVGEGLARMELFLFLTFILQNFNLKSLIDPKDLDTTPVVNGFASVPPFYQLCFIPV
Sequence of Voltage-gated inwardly rectifying potassium channel KCNH2 (Homo sapiens) (Q12809 whole entry, looked up): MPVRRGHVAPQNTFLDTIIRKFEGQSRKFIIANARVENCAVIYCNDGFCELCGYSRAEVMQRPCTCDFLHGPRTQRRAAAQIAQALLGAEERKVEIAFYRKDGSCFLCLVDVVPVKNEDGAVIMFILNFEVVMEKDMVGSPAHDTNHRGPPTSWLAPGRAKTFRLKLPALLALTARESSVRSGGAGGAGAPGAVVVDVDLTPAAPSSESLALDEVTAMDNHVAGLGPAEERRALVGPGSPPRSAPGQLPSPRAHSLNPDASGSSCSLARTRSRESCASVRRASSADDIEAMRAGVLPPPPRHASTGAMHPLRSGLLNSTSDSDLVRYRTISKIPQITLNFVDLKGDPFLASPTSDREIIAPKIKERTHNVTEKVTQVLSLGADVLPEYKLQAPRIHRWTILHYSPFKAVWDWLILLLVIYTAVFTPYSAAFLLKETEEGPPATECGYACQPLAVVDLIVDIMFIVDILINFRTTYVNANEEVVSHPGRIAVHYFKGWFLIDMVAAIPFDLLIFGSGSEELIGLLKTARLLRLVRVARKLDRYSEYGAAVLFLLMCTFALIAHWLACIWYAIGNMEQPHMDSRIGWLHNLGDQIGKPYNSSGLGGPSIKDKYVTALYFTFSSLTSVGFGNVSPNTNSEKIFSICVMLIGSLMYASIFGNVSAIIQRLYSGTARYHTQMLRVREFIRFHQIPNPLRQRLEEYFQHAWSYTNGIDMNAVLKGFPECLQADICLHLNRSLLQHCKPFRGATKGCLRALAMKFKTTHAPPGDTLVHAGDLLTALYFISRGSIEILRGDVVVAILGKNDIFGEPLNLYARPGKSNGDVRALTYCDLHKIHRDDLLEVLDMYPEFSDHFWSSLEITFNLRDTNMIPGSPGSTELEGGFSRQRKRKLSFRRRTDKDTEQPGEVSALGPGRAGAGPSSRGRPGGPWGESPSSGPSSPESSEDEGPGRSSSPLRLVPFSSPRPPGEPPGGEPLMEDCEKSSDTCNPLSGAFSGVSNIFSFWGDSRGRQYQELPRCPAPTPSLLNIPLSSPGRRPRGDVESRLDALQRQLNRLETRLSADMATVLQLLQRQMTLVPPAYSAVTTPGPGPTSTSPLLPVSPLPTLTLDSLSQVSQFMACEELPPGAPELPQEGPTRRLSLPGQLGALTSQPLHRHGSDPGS

For `CCCCC/C=C\C/C=C\CCCCCCCC(=O)OC`, the Potency is 55.8 µM (active) and 11.2 µM (active) in experiment [1]; 35.2 µM (active) and 7.96 µM (active) in experiment [2]; 35.6 µM (active) in experiment [3]; “inactive and 7.1 µM (active)” in experiment [5]. Besides, in experiment [4], the Potency entry was “inactive”.
In the case of `Nc1c(S(=O)(=O)O)cc(Br)c2c1C(=O)c1ccccc1C2=O`, the Potency result in experiment [1], in experiment [4] and in experiment [5] was “inactive” throughout. Further, the Potency is 16.3 µM (active) and 7.96 µM (active) in experiment [2]; 3.24 µM (active) and 2 µM (active) in experiment [3].
Regarding `CC1=C(CC(=O)O)c2cc(F)ccc2/C1=C\c1ccc(S(C)=O)cc1` (centres undefined), the Potency in experiment [1] was 7.96 µM (active) and 8.71 µM (active); in experiment [2] it was 50.2 µM (active) and inactive; in experiment [3], 35.6 µM (active). Also, the Potency result in experiment [4] and in experiment [5] was “inactive” each time.
On to `CC1(C)O[C@@H]2C[C@H]3[C@@H]4C[C@H](F)C5=CC(=O)CC[C@]5(C)[C@H]4[C@@H](O)C[C@]3(C)[C@]2(C(=O)CO)O1`, for which the Potency entry in experiment [1], in experiment [2] and in experiment [3] was “inactive” in each case.
In the case of `CN(C)c1cccc(O)c1`, the Potency was 2.56 µM (active) and 3.56 µM (active) in experiment [1]; 16.1 µM (active) and 12.6 µM (active) in experiment [2]; 32.2 µM (active) and 31.7 µM (active) in experiment [3]. For the same compound, in experiment [4], the Potency result was “inactive”.
`COC(=O)c1ccc(C(=O)OC)cc1`: the Potency is 18.1 µM (active) and inactive in experiment [1]; 40.5 µM (active) and inactive in experiment [2]; 25.5 µM (active) and 10 µM (active) in experiment [3]. The Potency result in experiment [4] and in experiment [5] was “inactive” each time.
For `Oc1ccc2ccccc2c1N=Nc1ccccc1`, the Potency in experiment [1] was 31.7 µM (active); in experiment [2] it was 11.2 µM (active) and 14.2 µM (active); in experiment [3], 356 nM (active) and 2.52 µM (active); in experiment [5], 6.33 µM (active) and 20 µM (active). Moreover, in experiment [4], the Potency result was “inactive”.
As to `c1ccc2[nH]cnc2c1`, the Potency entry in experiment [1], in experiment [2], in experiment [3], in experiment [4] and in experiment [5] was “inactive” each time.
For `O=C(O)c1cc(-c2ccccc2)nc2ccccc12`, the Potency is 50.9 µM (active) and inactive in experiment [1]; 43.9 µM (active) in experiment [2]; 36.9 µM (active) in experiment [3]. Further, the Potency result in experiment [4] and in experiment [5] was “inactive” each time.
As for `CCCCCCOC(C)=O`, the Potency entry in experiment [1], in experiment [2], in experiment [3], in experiment [4] and in experiment [5] was “inactive” throughout.
Consider `O=C(Oc1ccccc1)c1ccc(O)cc1`, for which the Potency was 40.2 µM (active) and 22.4 µM (active) in experiment [1]; 11.3 µM (active) and 25.2 µM (active) in experiment [2]; 28.5 µM (active) and 35.6 µM (active) in experiment [3]. Besides, the Potency result in experiment [4] and in experiment [5] was “inactive” throughout.
Turning to `CCC(C)C=O` (centres undefined), the Potency in experiment [1] is 39.9 µM (active) and inactive. In addition, the Potency entry in experiment [2], in experiment [3], in experiment [4] and in experiment [5] was “inactive” each time.
Consider `CN(CCOc1ccc(CC2SC(=O)NC2=O)cc1)c1ccccn1` (centres undefined), for which the Potency entry in experiment [1], in experiment [3] and in experiment [4] was “inactive” throughout. The Potency in experiment [2] was 62.9 µM (active) and inactive.
Regarding `Cc1ccc(C)c(C)c1`, the Potency entry in experiment [1], in experiment [2], in experiment [4] and in experiment [5] was “inactive” each time. In experiment [3], the Potency result was “inactive and 29.6 µM (active)”.
For `C=C(C)C(=O)OCCCCCCCCCCCC`, the Potency entry in experiment [1], in experiment [2], in experiment [3], in experiment [4] and in experiment [5] was “inactive” throughout.
Take `OC1CCCC1`: the Potency result in experiment [1], in experiment [2], in experiment [3], in experiment [4] and in experiment [5] was “inactive” in each case.
Regarding `OCCOCCOCCOCCO`, the Potency is 40.8 µM (active) and inactive in experiment [1]; 39.9 µM (active) in experiment [3]. Besides, the Potency result in experiment [2] and in experiment [5] was “inactive” each time.
With `C=C(C)C(=O)OCCCCCC`, the Potency entry in experiment [1], in experiment [2], in experiment [3], in experiment [4] and in experiment [5] was “inactive” throughout.
On to `C=C(C)C(=O)OCC(CC)(COC(=O)C(=C)C)COC(=O)C(=C)C`, for which the Potency is 3.62 µM (active) and 3.49 µM (active) in experiment [1]; 14.4 µM (active) and 15.6 µM (active) in experiment [2]; 32.2 µM (active) and 27.8 µM (active) in experiment [3]. Besides, the Potency result in experiment [5] is “inactive”.
As for `Cc1cc(O)c2c(c1)C(=O)c1cc(O)cc(O)c1C2=O`, the Potency entry was “inactive and 35.6 µM (active)” in experiment [1]; 12.3 µM (active) and 11.2 µM (active) in experiment [2]; 8.94 µM (active) in experiment [3]; 27.6 µM (active) and 22.4 µM (active) in experiment [5].
Turning to `CCC(=O)O`, the Potency entry in experiment [1], in experiment [2], in experiment [3] and in experiment [5] was “inactive” in each case.
As to `NC(=O)/N=N/C(N)=O`, the Potency in experiment [1] was 3.18 µM (active) and 5.64 µM (active); in experiment [2], 4 µM (active) and 3.99 µM (active); in experiment [3], 17.9 µM (active) and 15.9 µM (active). Moreover, the Potency entry in experiment [4] and in experiment [5] was “inactive” in each case.
Consider `CCCCCCCCCC(=O)O`, for which the Potency result in experiment [1], in experiment [3] and in experiment [5] was “inactive” in each case. In addition, in experiment [2], the Potency is 74.8 µM (active).
Turning to `CCc1ccccc1O`, the Potency in experiment [1] was 17.7 µM (active) and inactive; in experiment [2] it was 35.4 µM (active); in experiment [3], 31.6 µM (active); in experiment [5], 31.6 µM (active) and inactive.
For the compound `C=C(C#N)C(=O)OCC`, the Potency result was “inactive and 56.4 µM (active)” in experiment [1]; “inactive and 63.3 µM (active)” in experiment [2]. Further, the Potency entry in experiment [3], in experiment [4] and in experiment [5] was “inactive” throughout.
As to `C=C1C2CCC(C2)C1(C)C` (centres undefined), the Potency result in experiment [1], in experiment [2] and in experiment [5] was “inactive” in each case. In addition, in experiment [3], the Potency entry is “inactive and 39.9 µM (active)”.
